Experimental data from PubChem BioAssay AID1159580 (chemical genetic matrix, 2015).
“And” between values parts separate entries of the source, which are not always exact repeats. Equal values may be shown once. The whole screen tested about 5,500 compounds, of which about 2,000 (36%) were called active. Another 18% or so got no clear call; they are omitted. Some of the results follow. A number with no mark means an inactive call. Cut-off read from the data, not from the text of the source: active = normalized growth mostly below about 0.91 (no sharp cut-off); inconclusive = no clear call, values can overlap the other calls; inactive = mostly above about 0.92.

Experiment: chemical genetic growth profiling, strain panel (AID 1159580);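 note: tested at 20 µM; growth read once vehicle control cultures reached saturation at 30 °C; 1 = growth at the plate median or of vehicle wells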
Settings: growth OD

O=C(CCCN1CCC2(CC1)C(=O)NCN2c1ccccc1)c1ccc(F)cc1
normalized growth (S. cerevisiae deletion strains, locus YKL009W, strain mrt4, stronger effect = lower value): 0.977 | normalized growth (S. cerevisiae deletion strains, locus YKL068W, stronger effect = lower value): 0.99 | normalized growth (S. cerevisiae deletion strains, locus YKL085W, strain MDH1 (second series), stronger effect = lower value): 0.986 | normalized growth (S. cerevisiae deletion strains, locus YKL085W, strain MDH1, stronger effect = lower value): 0.986 | normalized growth (S. cerevisiae deletion strains, locus YKL160W, strain elf1, stronger effect = lower value): 0.946 | normalized growth (S. cerevisiae deletion strains, locus YKL190W, strain CNB1, stronger effect = lower value): 0.99 | normalized growth (S. cerevisiae deletion strains, locus YKR001C, strain vps1, stronger effect = lower value): 0.999 | normalized growth (S. cerevisiae deletion strains, locus YKR026C, strain gcn3, stronger effect = lower value): 0.985 | normalized growth (S. cerevisiae deletion strains, locus YKR091W, strain srl3, stronger effect = lower value): 0.97 | normalized growth (S. cerevisiae deletion strains, locus YLL001W, strain dnm1, stronger effect = lower value): 1.01 | normalized growth (S. cerevisiae deletion strains, locus YLL026W, stronger effect = lower value): 0.978 | normalized growth (S. cerevisiae deletion strains, locus YLL041C, strain sdh2, stronger effect = lower value): 0.988 | normalized growth (S. cerevisiae deletion strains, locus YLR027C, strain aat2, stronger effect = lower value): 0.99 | normalized growth (S. cerevisiae deletion strains, locus YLR039C, strain RIC1, stronger effect = lower value): 0.995 | normalized growth (S. cerevisiae deletion strains, locus YLR058C, strain SHM2, stronger effect = lower value): 0.975 | normalized growth (S. cerevisiae deletion strains, locus YLR102C, strain apc9, stronger effect = lower value): 0.995 | normalized growth (S. cerevisiae deletion strains, locus YLR113W, strain HOG1, stronger effect = lower value): 1.01 | normalized growth (S. cerevisiae deletion strains, locus YLR221C, strain rsa3, stronger effect = lower value): 1.02 | normalized growth (S. cerevisiae deletion strains, locus YLR258W, strain gsy2, stronger effect = lower value): 0.986 | normalized growth (S. cerevisiae deletion strains, locus YLR262C, strain YPT6 (second series), stronger effect = lower value): 0.995 | normalized growth (S. cerevisiae deletion strains, locus YLR262C, strain YPT6, stronger effect = lower value): 0.955 | normalized growth (S. cerevisiae deletion strains, locus YLR268W, strain sec22, stronger effect = lower value): 0.93 | normalized growth (S. cerevisiae deletion strains, locus YLR320W, strain mms22, stronger effect = lower value): 0.993 | normalized growth (S. cerevisiae deletion strains, locus YLR330W, strain CHS5, stronger effect = lower value): 1 | normalized growth (S. cerevisiae deletion strains, locus YLR342W, strain FKS1 (second series), stronger effect = lower value): 1.04 | normalized growth (S. cerevisiae deletion strains, locus YLR342W, strain FKS1, stronger effect = lower value): 0.972 | normalized growth (S. cerevisiae deletion strains, locus YLR357W, strain rsc2, stronger effect = lower value): 0.953 | normalized growth (S. cerevisiae deletion strains, locus YLR370C, strain arc18, stronger effect = lower value): 0.98 | normalized growth (S. cerevisiae deletion strains, locus YLR371W, strain rom2, stronger effect = lower value): 0.991 | normalized growth (S. cerevisiae deletion strains, locus YLR384C, strain iki3, stronger effect = lower value): 0.982 | normalized growth (S. cerevisiae deletion strains, locus YLR418C, strain cdc73, stronger effect = lower value): 0.976 | normalized growth (S. cerevisiae deletion strains, locus YML016C, strain PPZ1, stronger effect = lower value): 0.995 | normalized growth (S. cerevisiae deletion strains, locus YML032C, strain rad52, stronger effect = lower value): 0.991 | normalized growth (S. cerevisiae deletion strains, locus YML120C, strain ndi1, stronger effect = lower value): 0.984 | normalized growth (S. cerevisiae deletion strains, locus YML124C, strain tub3, stronger effect = lower value): 0.989 | normalized growth (S. cerevisiae deletion strains, locus YMR058W, strain fet3, stronger effect = lower value): 0.987 | normalized growth (S. cerevisiae deletion strains, locus YMR078C, strain ctf18, stronger effect = lower value): 0.985 | normalized growth (S. cerevisiae deletion strains, locus YMR125W, strain sto1, stronger effect = lower value): 1 | normalized growth (S. cerevisiae deletion strains, locus YMR129W, stronger effect = lower value): 0.965 | normalized growth (S. cerevisiae deletion strains, locus YMR205C, strain PFK2, stronger effect = lower value): 1.05 | normalized growth (S. cerevisiae deletion strains, locus YMR223W, strain ubp8, stronger effect = lower value): 0.992 | normalized growth (S. cerevisiae deletion strains, locus YMR231W, strain pep5, stronger effect = lower value): 0.988 | normalized growth (S. cerevisiae deletion strains, locus YMR307W, strain GAS1, stronger effect = lower value): 1.08 and 1.02 | normalized growth (S. cerevisiae deletion strains, locus YNL067W, strain RPL9B, stronger effect = lower value): 0.985 | normalized growth (S. cerevisiae deletion strains, locus YNL071W, strain lat1, stronger effect = lower value): 0.995 | normalized growth (S. cerevisiae deletion strains, locus YNL128W, strain TEP1, stronger effect = lower value): 0.989 | normalized growth (S. cerevisiae deletion strains, locus YNL153C, strain GIM3, stronger effect = lower value): 0.969 | normalized growth (S. cerevisiae deletion strains, locus YNL175C, strain NOP13, stronger effect = lower value): 1.01 | normalized growth (S. cerevisiae deletion strains, locus YNL183C, strain NPR1, stronger effect = lower value): 0.934 | normalized growth (S. cerevisiae deletion strains, locus YNL197C, strain WHI3, stronger effect = lower value): 1.01 | normalized growth (S. cerevisiae deletion strains, locus YNL209W, strain ssb2, stronger effect = lower value): 0.998 | normalized growth (S. cerevisiae deletion strains, locus YNL224C, strain SQS1, stronger effect = lower value): 1.01 | normalized growth (S. cerevisiae deletion strains, locus YNL233W, strain BNI4, stronger effect = lower value): 0.994 | normalized growth (S. cerevisiae deletion strains, locus YNL248C, strain rpa49, stronger effect = lower value): 0.928 | normalized growth (S. cerevisiae deletion strains, locus YNL250W, strain rad50, stronger effect = lower value): 0.972 | normalized growth (S. cerevisiae deletion strains, locus YNL271C, strain bni1, stronger effect = lower value): 1 | normalized growth (S. cerevisiae deletion strains, locus YNL298W, strain CLA4, stronger effect = lower value): 0.999 | normalized growth (S. cerevisiae deletion strains, locus YNL307C, strain MCK1, stronger effect = lower value): 0.989 | normalized growth (S. cerevisiae deletion strains, locus YNL322C, strain KRE1 (second series), stronger effect = lower value): 0.968 | normalized growth (S. cerevisiae deletion strains, locus YNL322C, strain KRE1, stronger effect = lower value): 0.999 | normalized growth (S. cerevisiae deletion strains, locus YNR049C, strain mso1, stronger effect = lower value): 0.955 | normalized growth (S. cerevisiae deletion strains, locus YNR052C, strain pop2, stronger effect = lower value): 0.999 | normalized growth (S. cerevisiae deletion strains, locus YOL006C, strain TOP1, stronger effect = lower value): 0.903 | normalized growth (S. cerevisiae deletion strains, locus YOL012C, strain htz1): 1.37 | normalized growth (S. cerevisiae deletion strains, locus YOL147C, strain pex11, stronger effect = lower value): 0.999 | normalized growth (S. cerevisiae deletion strains, locus YOR001W, strain rrp6, stronger effect = lower value): 0.984 | normalized growth (S. cerevisiae deletion strains, locus YOR061W, strain CKA2, stronger effect = lower value): 0.964 | normalized growth (S. cerevisiae deletion strains, locus YOR069W, strain VPS5, stronger effect = lower value): 0.999 | normalized growth (S. cerevisiae deletion strains, locus YOR070C, strain gyp1, stronger effect = lower value): 0.986 | normalized growth (S. cerevisiae deletion strains, locus YOR080W, strain dia2, stronger effect = lower value): 0.96 | normalized growth (S. cerevisiae deletion strains, locus YOR083W, strain WHI5 (second series), stronger effect = lower value): 1.03 | normalized growth (S. cerevisiae deletion strains, locus YOR083W, strain WHI5, stronger effect = lower value): 0.879 (active) | normalized growth (S. cerevisiae deletion strains, locus YOR106W, strain vam3, stronger effect = lower value): 0.959 | normalized growth (S. cerevisiae deletion strains, locus YOR136W, strain idh2, stronger effect = lower value): 0.98 | normalized growth (S. cerevisiae deletion strains, locus YOR144C, strain elg1, stronger effect = lower value): 0.994 | normalized growth (S. cerevisiae deletion strains, locus YOR184W, strain ser1, stronger effect = lower value): 0.983 | normalized growth (S. cerevisiae deletion strains, locus YOR231W, strain MKK1, stronger effect = lower value): 1 | normalized growth (S. cerevisiae deletion strains, locus YOR265W, strain rbl2, stronger effect = lower value): 0.956 | normalized growth (S. cerevisiae deletion strains, locus YOR270C, strain vph1, stronger effect = lower value): 0.972 | normalized growth (S. cerevisiae deletion strains, locus YOR290C, strain snf2, stronger effect = lower value): 0.944 | normalized growth (S. cerevisiae deletion strains, locus YOR316C, strain cot1, stronger effect = lower value): 0.986 | normalized growth (S. cerevisiae deletion strains, locus YPL051W, strain arl3, stronger effect = lower value): 0.974 | normalized growth (S. cerevisiae deletion strains, locus YPL055C, strain LGE1, stronger effect = lower value): 0.909 and 0.983 | normalized growth (S. cerevisiae deletion strains, locus YPL078C, strain atp4, stronger effect = lower value): 0.964 | normalized growth (S. cerevisiae deletion strains, locus YPL106C, strain sse1, stronger effect = lower value): 0.965 | normalized growth (S. cerevisiae deletion strains, locus YPL240C, strain hsp82, stronger effect = lower value): 0.99 | normalized growth (S. cerevisiae deletion strains, locus YPL241C, strain CIN2, stronger effect = lower value): 1.01 | normalized growth (S. cerevisiae deletion strains, locus YPL256C, strain CLN2, stronger effect = lower value): 1.02 | normalized growth (S. cerevisiae deletion strains, locus YPR119W, strain clb2, stronger effect = lower value): 0.987 | normalized growth (S. cerevisiae deletion strains, locus YPR141C, strain kar3, stronger effect = lower value): 1 | normalized growth (S. cerevisiae deletion strains, locus YPR163C, strain tif3, stronger effect = lower value): 1 | normalized growth (S. cerevisiae deletion strains, locus YPR167C, strain met16, stronger effect = lower value): 0.999 | normalized growth (S. cerevisiae deletion strains, strain wtn01, stronger effect = lower value): 0.987 | normalized growth (S. cerevisiae strains, strain wild type, stronger effect = lower value): 0.99
